# Source: paper PMC7862700, “An all-to-all approach to the identification of sequence-specific readers for epigenetic DNA modifications on cytosine”
# Experiments:
# Test in all cases: DAPPL (digital affinity profiling via proximity ligation, sequencing); 10 mM Tris-HCl pH 7.5, 50 mM NaCl, 1 mM DTT, 4% glycerol, room temperature, 30 min; GST-TFs on glutathione beads, 16-mer random dsDNA library, 0.1% formaldehyde crosslink after washing; high values mean tight binding
# Conditions in all cases: protein: recombinant; tags: N-terminal GST; dsDNA, one strand shown
# ELK1 = molecular target: T1, ELK1 (Homo sapiens, UniProt P19419 1-428)
# T1 sequence: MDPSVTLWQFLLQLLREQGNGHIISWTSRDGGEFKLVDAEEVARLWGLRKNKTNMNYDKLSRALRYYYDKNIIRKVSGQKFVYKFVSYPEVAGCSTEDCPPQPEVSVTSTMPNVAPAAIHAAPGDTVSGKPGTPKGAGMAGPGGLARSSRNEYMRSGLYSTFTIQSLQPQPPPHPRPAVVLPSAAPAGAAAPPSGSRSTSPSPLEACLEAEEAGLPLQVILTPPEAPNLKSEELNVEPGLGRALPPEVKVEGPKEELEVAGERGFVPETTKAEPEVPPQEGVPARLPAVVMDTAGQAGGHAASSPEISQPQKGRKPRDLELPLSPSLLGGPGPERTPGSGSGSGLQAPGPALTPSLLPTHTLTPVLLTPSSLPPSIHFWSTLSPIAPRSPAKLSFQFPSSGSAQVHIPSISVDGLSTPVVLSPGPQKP
# Outline: (§1)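 GST fusions of human transcription factors were expressed in yeast and captured with glutathione beads. Once given DNA barcodes and pooled alongside a tag-only sample, they were incubated for 30 min at room temperature with 200 nmole of a random double-stranded 16-mer DNA library in Tris/NaCl/DTT/glycerol buffer, then washed, crosslinked (0.1% formaldehyde), proximity-ligated, PCR-amplified and sequenced on an Illumina NextSeq500. The binding signal of each hexamer is its read frequency for a factor divided by its frequency for the tag-only sample.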
# GABPA = molecular target: T2, GABPA (Homo sapiens, UniProt Q06546 1-454)
# T2 sequence: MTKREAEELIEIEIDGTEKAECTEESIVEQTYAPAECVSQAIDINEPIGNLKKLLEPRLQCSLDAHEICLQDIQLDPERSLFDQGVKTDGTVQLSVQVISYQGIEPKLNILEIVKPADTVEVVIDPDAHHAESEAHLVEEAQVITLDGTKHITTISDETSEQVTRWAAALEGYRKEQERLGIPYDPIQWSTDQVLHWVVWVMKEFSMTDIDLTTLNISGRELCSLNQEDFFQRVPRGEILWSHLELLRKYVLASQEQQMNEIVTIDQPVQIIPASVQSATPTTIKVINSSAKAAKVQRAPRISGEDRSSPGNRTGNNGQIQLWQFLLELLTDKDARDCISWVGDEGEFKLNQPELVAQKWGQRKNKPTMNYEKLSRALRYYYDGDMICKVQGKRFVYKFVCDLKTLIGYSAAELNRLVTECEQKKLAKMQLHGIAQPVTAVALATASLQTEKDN
# Outline: as §1
# ERG = molecular target: T3, ERG (Homo sapiens, UniProt P11308 1-479)
# T3 sequence: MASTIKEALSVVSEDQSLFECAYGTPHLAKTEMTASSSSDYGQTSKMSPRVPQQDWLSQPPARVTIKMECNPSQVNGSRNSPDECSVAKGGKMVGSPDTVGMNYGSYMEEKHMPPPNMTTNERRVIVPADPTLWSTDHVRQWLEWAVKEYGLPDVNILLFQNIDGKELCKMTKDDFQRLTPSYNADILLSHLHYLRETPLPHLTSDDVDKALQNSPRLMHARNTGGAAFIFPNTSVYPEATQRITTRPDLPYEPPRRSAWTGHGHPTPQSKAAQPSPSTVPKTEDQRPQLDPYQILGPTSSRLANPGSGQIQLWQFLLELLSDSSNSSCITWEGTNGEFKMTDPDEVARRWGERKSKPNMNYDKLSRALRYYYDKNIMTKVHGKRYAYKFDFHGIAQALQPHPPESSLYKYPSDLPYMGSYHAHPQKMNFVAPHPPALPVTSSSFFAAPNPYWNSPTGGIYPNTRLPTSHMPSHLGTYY
# Outline: as §1
# ELF1 = ELF1 (Homo sapiens, UniProt P32519 1-619)
# Outline: as §1
# EHF = molecular target: T4, EHF (Homo sapiens, UniProt Q9NZC4 1-300)
# T4 sequence: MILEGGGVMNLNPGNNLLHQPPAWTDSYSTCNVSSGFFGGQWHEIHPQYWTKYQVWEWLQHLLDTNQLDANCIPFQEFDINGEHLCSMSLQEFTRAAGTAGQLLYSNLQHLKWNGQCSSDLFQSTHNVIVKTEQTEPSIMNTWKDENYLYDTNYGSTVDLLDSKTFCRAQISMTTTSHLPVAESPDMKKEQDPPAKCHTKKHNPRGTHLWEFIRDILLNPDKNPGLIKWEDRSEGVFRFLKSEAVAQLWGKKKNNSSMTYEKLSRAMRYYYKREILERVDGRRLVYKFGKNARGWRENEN
# Outline: as §1
# ELK3 = molecular target: T5, ELK3 (Homo sapiens, UniProt P41970 1-407)
# T5 sequence: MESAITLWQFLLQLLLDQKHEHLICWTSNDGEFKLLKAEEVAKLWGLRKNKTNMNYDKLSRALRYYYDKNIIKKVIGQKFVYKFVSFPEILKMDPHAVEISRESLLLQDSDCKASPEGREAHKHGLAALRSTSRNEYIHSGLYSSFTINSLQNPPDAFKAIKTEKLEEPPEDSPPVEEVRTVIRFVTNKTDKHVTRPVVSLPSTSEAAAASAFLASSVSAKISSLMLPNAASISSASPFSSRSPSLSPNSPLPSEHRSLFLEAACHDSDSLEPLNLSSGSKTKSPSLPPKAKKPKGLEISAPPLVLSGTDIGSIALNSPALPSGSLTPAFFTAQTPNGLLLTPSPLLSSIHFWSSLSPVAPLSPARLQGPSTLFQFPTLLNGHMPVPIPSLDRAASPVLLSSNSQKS
# Outline: as §1
# FEV = molecular target: T6, FEV (Homo sapiens, UniProt Q99581 1-238)
# T6 sequence: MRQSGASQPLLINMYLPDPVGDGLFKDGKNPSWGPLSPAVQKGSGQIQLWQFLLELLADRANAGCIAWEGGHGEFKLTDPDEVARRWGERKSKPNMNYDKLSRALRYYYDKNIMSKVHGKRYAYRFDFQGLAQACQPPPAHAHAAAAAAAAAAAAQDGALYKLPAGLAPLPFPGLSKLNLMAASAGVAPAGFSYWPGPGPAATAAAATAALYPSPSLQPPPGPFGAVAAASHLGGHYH
# Outline: as §1
# ETV5 = ETV5 (Homo sapiens, UniProt P41161 1-510)
# Outline: as §1
# ELF4 = ELF4 (Homo sapiens, UniProt Q99607 1-663)
# Outline: as §1
# Sequence of ELF1 (P32519 whole entry): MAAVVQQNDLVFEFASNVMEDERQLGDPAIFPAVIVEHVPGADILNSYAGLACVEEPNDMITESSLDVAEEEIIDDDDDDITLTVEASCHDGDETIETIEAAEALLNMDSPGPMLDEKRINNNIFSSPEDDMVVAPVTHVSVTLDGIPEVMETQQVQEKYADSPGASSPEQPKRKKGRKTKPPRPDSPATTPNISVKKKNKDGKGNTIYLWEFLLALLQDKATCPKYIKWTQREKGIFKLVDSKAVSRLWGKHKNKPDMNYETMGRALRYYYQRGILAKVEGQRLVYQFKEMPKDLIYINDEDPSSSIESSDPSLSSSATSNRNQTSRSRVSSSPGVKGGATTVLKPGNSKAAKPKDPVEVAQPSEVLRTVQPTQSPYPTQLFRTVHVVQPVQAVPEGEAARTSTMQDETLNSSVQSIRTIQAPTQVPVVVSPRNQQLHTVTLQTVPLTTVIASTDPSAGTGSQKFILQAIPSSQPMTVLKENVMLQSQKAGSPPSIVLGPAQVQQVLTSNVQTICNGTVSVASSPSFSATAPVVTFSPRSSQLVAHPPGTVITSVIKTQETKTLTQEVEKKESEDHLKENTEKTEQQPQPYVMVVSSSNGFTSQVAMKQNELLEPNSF
# Sequence of ETV5 (P41161 whole entry): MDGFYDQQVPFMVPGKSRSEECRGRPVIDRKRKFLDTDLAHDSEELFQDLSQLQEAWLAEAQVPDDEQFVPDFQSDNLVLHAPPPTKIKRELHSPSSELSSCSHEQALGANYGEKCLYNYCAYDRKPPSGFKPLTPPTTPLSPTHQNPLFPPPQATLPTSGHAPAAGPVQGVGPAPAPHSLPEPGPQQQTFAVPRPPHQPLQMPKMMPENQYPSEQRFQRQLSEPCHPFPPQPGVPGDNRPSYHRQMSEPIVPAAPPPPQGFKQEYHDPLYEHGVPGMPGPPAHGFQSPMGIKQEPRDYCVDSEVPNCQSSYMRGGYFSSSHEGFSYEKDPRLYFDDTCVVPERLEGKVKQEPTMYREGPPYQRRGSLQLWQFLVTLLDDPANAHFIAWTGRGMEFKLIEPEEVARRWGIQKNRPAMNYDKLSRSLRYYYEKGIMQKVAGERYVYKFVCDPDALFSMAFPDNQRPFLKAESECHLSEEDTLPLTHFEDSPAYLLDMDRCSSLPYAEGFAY
# Sequence of ELF4 (Q99607 whole entry): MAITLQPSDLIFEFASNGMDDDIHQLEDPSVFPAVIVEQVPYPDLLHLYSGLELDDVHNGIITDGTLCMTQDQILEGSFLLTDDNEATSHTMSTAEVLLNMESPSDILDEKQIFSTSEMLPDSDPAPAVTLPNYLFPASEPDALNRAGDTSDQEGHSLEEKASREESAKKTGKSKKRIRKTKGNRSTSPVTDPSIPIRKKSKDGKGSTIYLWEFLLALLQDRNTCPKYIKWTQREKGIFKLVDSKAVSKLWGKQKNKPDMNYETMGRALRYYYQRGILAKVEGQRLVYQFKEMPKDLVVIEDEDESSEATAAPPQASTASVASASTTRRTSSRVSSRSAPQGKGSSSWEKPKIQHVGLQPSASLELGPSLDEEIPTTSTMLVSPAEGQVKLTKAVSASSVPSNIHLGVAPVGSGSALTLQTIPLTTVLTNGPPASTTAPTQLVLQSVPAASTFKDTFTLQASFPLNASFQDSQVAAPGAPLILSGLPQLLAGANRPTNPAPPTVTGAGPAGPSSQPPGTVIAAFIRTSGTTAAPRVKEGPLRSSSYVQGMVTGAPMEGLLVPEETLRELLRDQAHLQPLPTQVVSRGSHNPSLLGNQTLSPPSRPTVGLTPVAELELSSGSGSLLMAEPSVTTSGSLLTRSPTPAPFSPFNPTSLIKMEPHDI
sequence,measurement,setting,value
GTGCAT,binding signal,ELK1,"1.05 fold enrichment (6-mer frequency, TF over GST control)"
same,binding signal,GABPA,"1.1 fold enrichment (6-mer frequency, TF over GST control)"
same,binding signal,ERG,"1.06 fold enrichment (6-mer frequency, TF over GST control)"
same,binding signal,ELF1,"1.01 fold enrichment (6-mer frequency, TF over GST control)"
same,binding signal,EHF,"1.07 fold enrichment (6-mer frequency, TF over GST control)"
same,binding signal,ELK3,"1.16 fold enrichment (6-mer frequency, TF over GST control)"
same,binding signal,FEV,"1.06 fold enrichment (6-mer frequency, TF over GST control)"
same,binding signal,ETV5,"1.13 fold enrichment (6-mer frequency, TF over GST control)"
same,binding signal,ELF4,"1.08 fold enrichment (6-mer frequency, TF over GST control)"
